# Shiga inhibitor – A qHTS for Small Molecule Inhibitors of Shiga Toxin; Vero cells, Shiga toxin protein synthesis inhibition reporter; inhibition, % at 38.7 µM; 9.2% of 290,000 active; AID 2315, 2010; in the data active = inhibition mostly above about 28%, no sharp cut-off; inactive = mostly below about 43%; note: 0% is about no effect
# Pf growth 48h – Primary qHTS for delayed death inhibitors of the malarial parasite plastid, 48 hour incubation; P. falciparum luciferase growth in erythrocytes, 48 h; Potency, µM (titrated, usually from 28.7 µM), inactives show at the top dose activity change, negative = inhibition, hits mostly inhibitors; AID 504832, 2011; 5.9% of 310,000 active; note: potency is the fitted concentration of half-maximal effect; % is set by controls: 0 for no effect and ±100 for the full control effect
#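 Luciferase-expressing P. falciparum in infected erythrocytes (2% hematocrit, 0.1% parasitemia final) in RPMI 1640/0.5% Albumax were exposed to compound for 48 hours at 37 C, 5% CO2; growth read as luminescence.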
# Cycloheximide cs – Cycloheximide Counterscreen for Small Molecule Inhibitors of Shiga Toxin; max response, %; 12% of 300,000 active; cell reporter, cycloheximide protein synthesis inhibition counterscreen; in the data active = max response mostly above about 13%, no sharp cut-off; inactive = mostly below about 14%; note: read at 38.3 µM for the half of the compounds with a filed dose; 0% is about no effect
# Pf growth 96h – Primary qHTS for delayed death inhibitors of the malarial parasite plastid, 96 hour incubation | P. falciparum luciferase reporter growth, 96 h | Potency, µM (highest dose often 28.7 µM), inactives show at the highest dose activity change, negative = inhibition, most hits filed as inhibitors | 6.9% of 320,000 active | AID 504834, 2011; note: potency is the fitted concentration of half-maximal effect; % is set by controls: 0 for no effect and ±100 for the full control effect
#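 Compounds incubated with erythrocytes infected by luciferase-expressing P. falciparum (2% hematocrit, 0.05% parasitemia final) for 96 hours, 37 C in 5% CO2. Growth inhibition scored as decreased luciferase luminescence.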
# LmPK inhibitor – qHTS Assay for Inhibitors of Leishmania Mexicana Pyruvate Kinase (LmPK). Q27686. purified LmPK, Kinase-Glo ATP luminescence, 1 h. Potency, µM (series often up to 57.5 µM), without a hit: top-dose activity change, negative = inhibition, hits mostly inhibitors. 0.37% of 290,000 active. AID 1721, 2009; note: potency is the fitted concentration of half-maximal effect; % is set by controls: 0 for no effect and ±100 for the full control effect
# Target sequence (Q27686 whole entry, looked up): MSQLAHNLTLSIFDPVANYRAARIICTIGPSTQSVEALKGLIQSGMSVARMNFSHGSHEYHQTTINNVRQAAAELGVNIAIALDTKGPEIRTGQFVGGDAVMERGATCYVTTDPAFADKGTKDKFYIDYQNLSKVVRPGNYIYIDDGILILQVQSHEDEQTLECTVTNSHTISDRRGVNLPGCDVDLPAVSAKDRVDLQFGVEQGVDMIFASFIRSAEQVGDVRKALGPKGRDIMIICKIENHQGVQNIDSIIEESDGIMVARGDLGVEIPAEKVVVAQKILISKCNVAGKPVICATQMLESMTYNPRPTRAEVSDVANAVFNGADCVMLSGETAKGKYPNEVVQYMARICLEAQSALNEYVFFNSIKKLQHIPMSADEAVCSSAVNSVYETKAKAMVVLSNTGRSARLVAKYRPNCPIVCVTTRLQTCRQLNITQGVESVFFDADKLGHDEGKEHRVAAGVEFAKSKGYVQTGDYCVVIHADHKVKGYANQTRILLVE
#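 Purified LmPK (0.1 nM) converted ADP (0.1 mM) to ATP with PEP (0.5 mM) in imidazole buffer pH 7.2 with KCl and MgCl2, 1 h at room temperature. ATP was read by Kinase-Glo luminescence; data normalized to uninhibited and no-enzyme controls.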
# * marks the source's active call; other numbers are inactive results; ? = inconclusive; / = not tested or not shown; + = active, no number. An excerpt weighted towards active compounds, which were near 22% of everything screened. Unless noted, calls come from the whole dose curve; as a rule, active = well fitted inhibition curve with a large enough effect; inconclusive = small, poorly fitted or top-dose-only effect, or another doubt; inactive = no such curve, though single readings can be large or run the other way.
SMILES,Shiga inhibitor,Pf growth 48h,Cycloheximide cs,Pf growth 96h,LmPK inhibitor
Cc1cc(OC(=O)c2cc(C(F)(F)F)cc(C(F)(F)F)c2)c([N+](=O)[O-])c(=O)[nH]1,-1,19%,1,26%,-1%
Cc1nc(NC(=O)c2ccccc2)sc1C,/,322%,27*,-37%,-19%
Cc1ccc(O)c(N=CC2=C(O)c3ccccc3C2=O)c1,109*,?,33*,64%,1%
Cc1c(C(=O)N(C)C(C)c2ccccn2)oc2c(F)cccc12 (centres undefined),75*,0%,51*,11%,-2%
CCOc1ccccc1CNC(=O)CCC(=O)N1Cc2ccccc2Oc2ncccc21,-10,-15%,-9,9.3µM*,-5%
CCOc1ccc(CCNC(=O)CCc2nnc3ccc(N4CCOCC4)nn23)cc1,-4,-7%,1,14%,-3%
CC(C)(C)c1ccc(C(=O)NCc2ccccc2)cc1,53*,142%,26*,9.3µM*,-4%
NNC(=O)c1ccc(COc2cccc3ccccc23)cc1,-8,?,-6,?,0%
COc1ccc(C(=O)N/C(=C/c2ccco2)C(=O)NC2CCS(=O)(=O)C2)cc1 (centres undefined),2,20%,9,?,1%
Cc1ccc(N(C)S(=O)(=O)c2cccc(C(=O)Nc3ccc(C)cn3)c2)cc1,/,2.1µM*,/,5.2µM*,/
O=C(Nc1ccc(N2CCOCC2)cc1N1CCOCC1)c1cccc([N+](=O)[O-])c1,-11,-5%,-3,14%,3%
O=C(Nc1ccccc1Br)c1ccccc1-c1ccccc1,-14,2%,-4,7.4µM*,0%
Cc1ccc(CNC(=O)CCS(=O)(=O)c2ccc3c(c2)CC(C)N3C(=O)C2CC2)cc1 (centres undefined),-13,6%,-2,3%,12%
O=C(O)c1ccc(S(=O)(=O)/N=C2\C=C(Nc3ccccc3F)C(=O)c3ccccc32)cc1,33,2.6µM*,9,?,-13%
Cc1[nH]c(=O)[nH]c(=O)c1S(=O)(=O)Nc1ccc(F)cc1Cl,-1,27%,-3,?,-3%
COc1ccc(/C=C2\CCC(C3CCCC3)C2=O)cc1OC (centres undefined),49*,-20%,36*,-2%,-1%
CCc1cccc(CC)c1NC(=S)N(CCN(C)C)C(C)c1cccnc1 (centres undefined),-1,0%,7,?,-4%
CCOc1cc(/C=C(/C#N)c2nc3ccccc3[nH]2)ccc1OCc1ccc(C(=O)O)o1,30,?,8,8%,7%
O=C1CSC(=S)N1c1cccc(F)c1,-3,27%,2,10µM*,-3%
CC(C)(C)c1ccc(C(=O)Nc2cnccn2)cc1,41*,182%,27*,33%,-16%
Cc1ccc2c(NC(=S)NC(=O)c3ccccc3)cccc2n1,3,14%,10,58%,-6%
CN(C(=O)CCCOc1ccc2[nH]c(=O)ccc2c1)C1CCCCC1,/,?,/,0.6µM*,/
O=S1(=O)CCN2C(=N1)Sc1c2ccc2c1CCCC2,69*,/,25*,/,6%
Cc1ccc(S(=O)(=O)/N=c2\ccc(Cl)cn2C(F)F)cc1,30,30%,22,53%,1%
COc1ccc(C(=O)C2CCCN(C(=O)CCC3=NNC(=O)CC3)C2)c(C)c1 (centres undefined),17,0%,-4,10µM*,-1%
SMILES,Shiga inhibitor,Pf growth 48h,Cycloheximide cs,Pf growth 96h,LmPK inhibitor
CCC(=O)Nc1nc2ccccc2n1Cc1ccc(C)cc1,-13,2.9µM*,-2,0%,-4%
O=C1OCCN/C1=C\C(=O)c1ccc(Cl)cc1,-3,100%,1,84%,3%
COc1ccccc1NC(=O)Nc1cccc(C)n1,24,-17%,8,78%,-1%
CCCCOc1cccc(C(=O)Nc2ccccc2N2CCCC2)c1,33,?,-2,?,0%
COC(=O)CSc1nc2ccccc2nc1SCC(=O)OC,22,58%,8,15%,-1%
COc1cc(/C=N/N=C2/NC(=O)C(Cc3ccccc3)S2)ccc1O (centres undefined),99*,-26%,33*,?,-3%
CC(=O)Nc1nonc1-c1nc2ccccc2n1Cc1ccccc1,13,12µM*,-2,/,1%
Cc1ccc(OCC(=O)NN=C2c3ccccc3-c3ccccc32)cc1,-12,6%,-3,-25%,0%
COC(=O)c1cnn(-c2nc3c(C)cccc3s2)c1C,-13,-4%,1,/,1%
Cc1c(C(C)NC(=O)c2ccc3nc(Cc4ccccc4F)oc3c2)cnn1C (centres undefined),36*,13%,34*,?,-4%
CCOC(=O)N1CCC(NC(=O)c2cc(C(=O)Nc3ccc(S(=O)(=O)N4CCOCC4)cc3)ccc2CO)CC1,13,5%,15,40%,0%
Cc1cc(=O)[nH]c(SCc2cccc3ccccc23)n1,-7,-3%,1,3.7µM*,6%
Cc1ccc(C(=O)Nc2ccc(N3CCCC3)cc2)c(C)c1,41,?,15*,?,-1%
COc1ccc(C2C(C(N)=O)=C(C)Nc3nc(CCCO)nn32)cc1OC (centres undefined),-10,-1%,-7,-13%,1%
CCC(CC)c1nnc(NC(=O)c2ccc3ccccc3n2)s1,105*,243%,38*,194%,2%
O=C(CCNC(=O)C1CCN(S(=O)(=O)c2ccc(F)cc2)CC1)Nc1ccccc1,13,11%,1,-5%,4%
COc1cc(C(=O)N=c2sc3ccccc3n2C)cc(OC)c1OC,7,-13%,16,?,1%
CCOC(=O)N/N=C1\CCc2ccccc21,73*,79%,38*,66%,-9%
O=C(OCc1nnc(-c2ccc([N+](=O)[O-])cc2)o1)c1ccc(F)c(S(=O)(=O)N2CCOCC2)c1,/,-2%,/,5%,/
COc1ccc(Cl)cc1NC(=S)N(Cc1cccnc1)Cc1ccco1,22,10µM*,1,-8%,0%
COC(=O)CSc1ncccc1-c1nc2ccccc2[nH]1,+,45%,24*,?,-2%
Cc1ccc(NS(=O)(=O)c2ccc(NC(=O)c3cccc(NC(=O)C(C)C)c3)cc2)cc1,-2,17%,-2,1.7µM*,3%
Cc1c(O)nc2sc3ccccc3n2c1=O,6,15%,-2,29%,-2%
COc1cccc2sc(Nc3nc(-c4ccncc4)cs3)nc12,25,?,11,-29%,5%
O=C(O)c1ncc(Cl)c(Cl)c1Cl,-2,113%,8,35%,-6%
O=C(O)c1c(C(=O)O)c(-c2ccc(Cl)c(Cl)c2)n2c1CSC2,-9,-17%,-4,7%,10%
O=C(NC1CCCCC1)C1CC(=O)N(CCc2ccc(F)cc2)C1 (centres undefined),-4,1%,-5,-14%,-1%
COc1ccc2cc1Oc1ccc(cc1)C[C@H]1c3cc(c(OC)cc3CCN1C)Oc1c(OC)c(OC)cc3c1[C@@H](C2)N(C)CC3,/,2.3µM*,/,1.5µM*,/
O=S(=O)(NC1CCC(CNS(=O)(=O)c2c(F)cccc2F)CC1)c1ccc2c(c1)OCCO2 (centres undefined),/,-24%,/,0%,/
